Screen size: about 310,000 compounds; about 14,000 (4.5%) showed an effect of 50% or more. The effect is printed as a negative number. For the sample, strong results were picked, then their nearest neighbours and some compounds at random.
Target: human ether-à-go-go-related gene (hERG) potassium channel (human, UniProt Q12809)
Test: primary screen, population patch clamp on CHO cells stably expressing hERG; higher = less effect of the substance
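Further: peak tail current of the secondary pulse compared with the same well before compound.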

Chain of human ether-à-go-go-related gene (hERG) potassium channel (Q12809 whole entry, looked up): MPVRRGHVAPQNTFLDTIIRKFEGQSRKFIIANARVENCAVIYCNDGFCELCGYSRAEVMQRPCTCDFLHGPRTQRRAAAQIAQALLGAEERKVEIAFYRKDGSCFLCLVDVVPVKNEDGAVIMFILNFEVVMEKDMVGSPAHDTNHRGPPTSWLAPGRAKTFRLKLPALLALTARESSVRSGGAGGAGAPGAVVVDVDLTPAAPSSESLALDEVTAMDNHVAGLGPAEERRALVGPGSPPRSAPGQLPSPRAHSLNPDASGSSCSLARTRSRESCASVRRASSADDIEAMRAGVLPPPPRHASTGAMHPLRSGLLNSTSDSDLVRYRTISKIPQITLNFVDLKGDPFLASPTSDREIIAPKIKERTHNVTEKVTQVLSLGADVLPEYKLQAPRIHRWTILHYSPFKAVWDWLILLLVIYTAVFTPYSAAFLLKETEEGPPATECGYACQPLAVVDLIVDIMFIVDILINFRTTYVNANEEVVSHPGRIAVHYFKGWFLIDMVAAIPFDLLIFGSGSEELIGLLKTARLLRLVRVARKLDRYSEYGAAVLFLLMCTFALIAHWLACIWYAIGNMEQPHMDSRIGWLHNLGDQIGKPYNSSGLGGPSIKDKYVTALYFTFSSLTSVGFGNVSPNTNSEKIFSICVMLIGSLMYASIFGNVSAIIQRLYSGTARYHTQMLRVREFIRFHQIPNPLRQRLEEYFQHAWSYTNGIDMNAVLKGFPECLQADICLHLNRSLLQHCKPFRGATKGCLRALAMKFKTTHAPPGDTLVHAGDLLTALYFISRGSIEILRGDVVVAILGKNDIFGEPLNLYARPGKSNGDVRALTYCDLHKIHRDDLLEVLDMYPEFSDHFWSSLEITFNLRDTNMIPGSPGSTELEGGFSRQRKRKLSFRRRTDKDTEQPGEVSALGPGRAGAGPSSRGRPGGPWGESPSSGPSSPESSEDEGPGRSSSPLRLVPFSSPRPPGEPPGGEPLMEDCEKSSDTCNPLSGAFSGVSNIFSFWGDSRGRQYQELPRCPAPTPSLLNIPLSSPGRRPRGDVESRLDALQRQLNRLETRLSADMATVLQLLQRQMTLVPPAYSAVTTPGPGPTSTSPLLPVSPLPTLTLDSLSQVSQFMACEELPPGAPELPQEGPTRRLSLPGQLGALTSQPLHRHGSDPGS

SMILES	hERG current change (%, negative = inhibition) at 10uM [%]
Br.COC(=O)Cn1c(=N)n(CCN2CCCCC2)c2ccccc21	-19.2
O=C(Nc1nc(COc2ccccc2)cs1)c1ccccc1F	24.9
CCOc1ccccc1CN1CCN(Cc2ccc(C)o2)CC1CCO (centres unmarked)	-37.9
O=C(CN1CCC(N2CCCCC2)CC1)N1CCCc2ccccc21.O=C(O)C(=O)O	20.7
COc1ccc(NN=Nc2ccc([N+](=O)[O-])cc2)cc1	19.1
COC(=O)c1cc(-c2ccc(Cl)cc2Cl)n[nH]1	14.1
Cc1ccccc1C(=O)Nc1ccnn1C1CCN(Cc2ccc(CO)o2)CC1	-1.16
CSc1ccc(CNC(C)C(O)c2ccccc2)cc1.Cl (centres unmarked)	-51.4
CCOC(=O)C1(CCc2ccccc2)CCN(C(=O)Cc2nonc2C)CC1	-21.4
COc1ccc(C(=O)N2CCN(C(=O)c3cc(OC)c(OC)c(OC)c3)CC2)cc1	-17.4
Cc1cc(C)cc(NC(=S)NC2CC3CCCC(C2)N3C2CC2)c1 (centres unmarked)	-67.3
OCC1(CCOc2ccccc2)CCN(Cc2ccc3cccc(F)c3n2)CC1	-83
O=C(Nc1cc([N+](=O)[O-])ccc1C(=O)NCCN1CCOCC1)c1ccccc1	-44.9
CCN(CC(=O)Nc1ccc(OC)cc1)C(=O)CSCC(=O)Nc1ccc(C)cc1	-23.5
O=C1CCC(=O)N1CC(=O)N1c2ccccc2Sc2ccccc21	3.19
Cc1c(C(=O)NCc2ccccn2)sc2nc(-c3ccc(F)cc3)cn12	-10.2
Cc1cc(C)cc(-n2c(SCC(=O)NCc3ccc4c(c3)OCO4)nc3ccccc3c2=O)c1	15.9
COc1ccc(Br)cc1CN(C)CC(O)COc1ccc(Br)cc1 (centres unmarked)	-74.6
COCCNC(=S)N1CCC(NC(=O)c2ccco2)CC1	15.7
O=C(NCCCN1CCCC1=O)c1nnc(Cc2c(F)cccc2Cl)o1	1.34
COc1ccc(C/C(O)=C(\C#N)c2nc3ccccc3s2)cc1	11.6
O=C(Cc1ccccc1)N1CCN(S(=O)(=O)c2cccc([N+](=O)[O-])c2)CC1	-22.2
COC(=O)c1ccc(CSc2nc3cc(Cl)ccc3s2)o1	9.32
O=C(Nc1ccn(-c2ccccc2)n1)c1ccc(Cl)cc1	-8.56

SMILES	hERG current change (%, negative = inhibition) at 10uM [%]
Cc1nnc(SCc2nc3ccccc3s2)n1-c1ccccc1	2.82
Cl.OC(COCc1ccccc1)CN1CCN(c2ccccc2F)CC1 (centres unmarked)	-45.9
CCN(CC)CCN(Cc1cc2cc(C)cc(C)c2[nH]c1=O)C(=S)NCc1ccco1	-52.5
Cc1ccc(NC(=O)N(C2=NCC(C)S2)c2ccccc2)cc1 (centres unmarked)	16.3
Cc1ccc(S(=O)(=O)N2CCCCC2C(=O)O)cc1 (centres unmarked)	6.47
CN(C)CCCN(C(=O)c1ccc(S(=O)(=O)N2CCc3ccccc3C2)cc1)c1nc2ccc(F)cc2s1.Cl	1.76
COCc1cc(C)nc(SCC(=O)c2ccc(O)c(O)c2)c1C#N	6.86
CC(=C1C(=O)c2ccccc2C1=O)N1CCN(C/C=C/c2ccccc2)CC1	-55.6
CCCC(=O)NNC(=O)Nc1ccccc1	19.8
COc1cc(NC(=O)CN(C)S(=O)(=O)c2ccc(C)cc2)cc(OC)c1	-19.9
O=C(O)CN(Cc1ccco1)S(=O)(=O)c1ccccc1	11.6
Cl.NC(=NCc1ccccc1)c1cccc([N+](=O)[O-])c1	-20
C/C(=N/NC(=O)CN1CCN(S(=O)(=O)c2ccc(C)cc2)CC1)c1ccco1	-53.7
COC(=O)c1ccc(S(=O)(=O)N2CCC(c3nc4ccccc4o3)CC2)cc1	1.99
CCN(CC)S(=O)(=O)c1ccc(N2CCOCC2)c(NC(=O)c2ccccc2)c1	-25.6
Cl.Fc1ccc(-c2ccc(CNCc3ccccn3)o2)cc1Cl	-34.9
COc1ccccc1N1CCc2c(C)nc3c(OC)cccc3c21	-61
COc1cc(NC(=O)CCCN2C(=O)NC(C)(C)C2=O)cc(OC)c1	12.2
CSc1nc(=S)n(-c2ccc([N+](=O)[O-])cc2)c(C)c1C(C)=O	-68.3
COc1cc(NC(=O)c2ccnnc2)cc(C(=O)Nc2cccc(C(F)(F)F)c2)c1	-52.8
Cc1ccc(-n2c(-c3ccccc3)c[n+]3c2CCC3)cc1.[Br-]	-50.7
COc1ccc(C(=O)N2CCN(c3ccc(C)cc3C)CC2)cc1OC	-68.5
Cc1cc(-c2nn(-c3ccccc3F)cc2CN(C)CC(O)CO)c(C)s1 (centres unmarked)	-22.3
CN1CCN(CCC(=O)Nc2ccc(C3CCCC3)cc2)CC1.Cl	-55.1

SMILES	hERG current change (%, negative = inhibition) at 10uM [%]
CN(CCCC(=O)NCc1ccccc1)S(=O)(=O)c1ccc([N+](=O)[O-])cc1	-65.6
O=C(Nc1ccccc1)c1cc(S(=O)(=O)N2CCCCC2)ccc1N1CCOCC1	1.08
O=C(COc1ccc(C(=O)c2ccccc2)cc1)NCc1ccc(F)cc1	-6.64
COC(=O)c1ccc(NC(=S)N2CCN(C(=O)c3ccco3)CC2)cc1	-4.94
COc1ccc(N2CCN(C(=O)CCCSc3nc4ccccc4[nH]3)CC2)cc1	-62.3
CCCc1[nH]n(-c2nc3ccccc3s2)c(=O)c1C=NCC(C)C	-75.4
COc1ccccc1CNC(=O)c1cccc2c1C(=O)N(Cc1cccnc1)C2	-70.1
Cc1ncc2c(c1OC(=O)c1ccc([N+](=O)[O-])cc1)COC(C)(C)OC2	-65.8
CN(C)CCNC(=O)C1CC(=O)N(c2ccc(F)c(Cl)c2)C1 (centres unmarked)	-11.2
O=C(Nc1ccc(/C=C/c2nc3ccccc3o2)cc1)c1cccc(C(F)(F)F)c1	0.151
COc1cccc(-c2csc(NNC(=O)c3cccs3)n2)c1	-2.17
NC(=O)c1ccc(Oc2ccc(C(N)=O)cc2)cc1	17.5
CC1(C)CC(C(CC(=O)O)c2ccccc2)CCO1 (centres unmarked)	28.9
COC(=O)c1sccc1N/N=C/c1cccc(Oc2ccccc2)c1	-7.09
CCOc1ccc(C(=O)Nc2cccc(C)n2)cc1	0.201
COc1cc(C(=O)N2CCN(c3ccc(C)cc3C)CC2)cc(OC)c1OC	-19.7
Cc1cc2ncn(C(=O)N3CCCCC3)c2cc1C	3.24
Cc1ccc(NC(=O)COC(=O)c2cccc(OC(F)F)c2)cc1S(=O)(=O)N1CCCCC1	-21.1
CN1CCN(C(=O)/C(=C/c2ccccc2F)NC(=O)c2ccccc2)CC1	-29.2
CN1CCN(CC(=O)N/N=C\c2c[nH]c3ccccc23)CC1	16.2
O=C(CCc1nnc(Cc2ccc(-c3ccccc3)cc2)o1)NCC1CC1	-4.72
Cl.Oc1cccc(Nc2c3ccccc3nc3ccccc23)c1	-17.6
COc1ccc(C2c3c(ncn(CCCO)c3=N)Oc3ccc4ccccc4c32)cc1 (centres unmarked)	-33.9
COc1cccc(N2CC(NC(=O)c3cccc4ccccc34)CC2=O)c1 (centres unmarked)	-6.44

SMILES	hERG current change (%, negative = inhibition) at 10uM [%]
O=C(C(=O)N1CCN(C(=O)c2ccco2)CC1)c1c[nH]c2ccccc12	-2.67
Cc1ccc(S(=O)(=O)N(C(=N)N)c2nc(N(C)C)nc(N(C)C)n2)cc1	4.96
Cn1c(CSc2nc3ccccc3s2)nnc1SCC(=O)NCc1cccnc1	-5.4
COc1ccc(-n2nc3c(c2NC(=O)c2ccc(Br)cc2)CS(=O)C3)cc1 (centres unmarked)	-50.8
Cc1cc(=O)n(CC(=O)Nc2cc(Cl)ccc2C)c(C(C)C)n1	-1.59
CCOC(=O)c1cnc2ccc(OC)cc2c1Nc1ccc2c(c1)OCCO2	1.43
CC(C)=CCCC(C)N(C=O)C(C)CCC=C(C)C (centres unmarked)	-1.01
Cc1cc(Cl)c(OCCOCCN2CCCC(C)C2)c(Br)c1.O=C(O)C(=O)O (centres unmarked)	-61.8
N/C(=N\OC(=O)c1ccc(=O)n(Cc2ccc(Cl)cc2)c1)c1ccccn1	-33.2
Cl.OC(COc1ccc(Cl)cc1)CN1CCCCC1 (centres unmarked)	-61.9
Oc1ccc(/C=N/Nc2nc(-c3cccnc3)nc3ccccc23)c(O)c1	-2.97
O=C(c1ccco1)N(CCC(c1ccccc1)c1ccco1)Cc1ccccc1 (centres unmarked)	-14.8
O=C(COc1ccc(Cl)cc1)NC(=S)Nc1ccccc1N1CCOCC1	17.4
Cl.O=C(O)c1ccc(Nc2c3ccccc3nc3ccccc23)cc1	-2.61
O=C(CSc1nnc2ccc(-c3ccccn3)nn12)NCCc1ccccc1	-6.49
COc1ccc(C)cc1NC(=O)CSc1nnc(-c2ccccn2)n1Cc1ccco1	-15.8
O=C(C1CC(=O)N(c2ccccc2)C1)N1CCN(c2ccccc2)CC1 (centres unmarked)	-29
COc1cc(OC)cc(-c2oc(=O)c3cc(OC)c(OC)cc3c2/C=C/c2ccc(F)cc2)c1	4.91
NS(=O)(=O)c1ccc(N2CCN(CCOc3ccc(Cl)cc3)CC2)nc1	-69.8
O=C(NCCN1CCCCC1)c1cc(Cl)ccc1Cl	1.65
COc1ccc(NC(=O)c2cccc(NC(=O)c3ccccc3)c2)cc1	2
CCOC(=O)c1nc(Nc2ccc(C(=O)OC)cc2)c2ccccc2n1	0.323
Cc1cc(C)c(NC(=O)Cn2nnc(C(=O)NCc3cccs3)c2N)c(C)c1	20

Reference: publication PMC4336329 (PLoS ONE, 2015)
